From ChEMBL document CHEMBL1961873, “Compounds: GSK PKIS; Assays: Nanosyn kinase panel” (2012)

Legend:
[1] = biological target: Rho-associated protein kinase 1 (Homo sapiens) (UniProt Q13464); details: at 1 µM;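 further: reported values are mean percent inhibition of ROCK1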
[2] = biological target: Rho-associated protein kinase 2 (Homo sapiens) (UniProt O75116); details: at 0.1 µM
[3] = biological target: Rho-associated protein kinase 2 (Homo sapiens) (UniProt O75116); details: at 1 µM
[4] = biological target: Ribosomal protein S6 kinase alpha-1 (Homo sapiens) (UniProt Q15418); details: at 0.1 µM
Sequence of Ribosomal protein S6 kinase alpha-1 (Homo sapiens) (Q15418 whole entry): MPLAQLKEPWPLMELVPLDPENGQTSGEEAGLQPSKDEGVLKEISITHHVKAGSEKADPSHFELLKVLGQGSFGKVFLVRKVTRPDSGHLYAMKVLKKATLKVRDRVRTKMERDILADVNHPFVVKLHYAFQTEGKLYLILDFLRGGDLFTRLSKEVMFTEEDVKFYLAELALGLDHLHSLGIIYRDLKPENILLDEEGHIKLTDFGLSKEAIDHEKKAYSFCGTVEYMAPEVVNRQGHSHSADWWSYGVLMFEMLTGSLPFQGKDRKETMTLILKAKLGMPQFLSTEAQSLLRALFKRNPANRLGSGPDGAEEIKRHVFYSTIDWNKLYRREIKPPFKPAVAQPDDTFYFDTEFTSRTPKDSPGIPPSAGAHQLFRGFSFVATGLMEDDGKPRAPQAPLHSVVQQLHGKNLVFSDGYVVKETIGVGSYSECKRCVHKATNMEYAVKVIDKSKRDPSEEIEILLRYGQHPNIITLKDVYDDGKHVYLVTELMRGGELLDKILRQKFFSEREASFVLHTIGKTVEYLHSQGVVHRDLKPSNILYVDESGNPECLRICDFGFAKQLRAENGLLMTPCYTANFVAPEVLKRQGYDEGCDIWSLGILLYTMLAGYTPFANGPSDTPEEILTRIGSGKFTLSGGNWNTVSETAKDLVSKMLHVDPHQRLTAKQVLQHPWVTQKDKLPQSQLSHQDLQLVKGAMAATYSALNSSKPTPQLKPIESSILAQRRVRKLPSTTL

[5] = biological target: Ribosomal protein S6 kinase alpha-1 (Homo sapiens) (UniProt Q15418); details: at 1 µM
[6] = biological target: Ribosomal protein S6 kinase alpha-3 (Homo sapiens) (UniProt P51812); details: at 0.1 µM
Sequence of Ribosomal protein S6 kinase alpha-3 (Homo sapiens) (P51812 whole entry): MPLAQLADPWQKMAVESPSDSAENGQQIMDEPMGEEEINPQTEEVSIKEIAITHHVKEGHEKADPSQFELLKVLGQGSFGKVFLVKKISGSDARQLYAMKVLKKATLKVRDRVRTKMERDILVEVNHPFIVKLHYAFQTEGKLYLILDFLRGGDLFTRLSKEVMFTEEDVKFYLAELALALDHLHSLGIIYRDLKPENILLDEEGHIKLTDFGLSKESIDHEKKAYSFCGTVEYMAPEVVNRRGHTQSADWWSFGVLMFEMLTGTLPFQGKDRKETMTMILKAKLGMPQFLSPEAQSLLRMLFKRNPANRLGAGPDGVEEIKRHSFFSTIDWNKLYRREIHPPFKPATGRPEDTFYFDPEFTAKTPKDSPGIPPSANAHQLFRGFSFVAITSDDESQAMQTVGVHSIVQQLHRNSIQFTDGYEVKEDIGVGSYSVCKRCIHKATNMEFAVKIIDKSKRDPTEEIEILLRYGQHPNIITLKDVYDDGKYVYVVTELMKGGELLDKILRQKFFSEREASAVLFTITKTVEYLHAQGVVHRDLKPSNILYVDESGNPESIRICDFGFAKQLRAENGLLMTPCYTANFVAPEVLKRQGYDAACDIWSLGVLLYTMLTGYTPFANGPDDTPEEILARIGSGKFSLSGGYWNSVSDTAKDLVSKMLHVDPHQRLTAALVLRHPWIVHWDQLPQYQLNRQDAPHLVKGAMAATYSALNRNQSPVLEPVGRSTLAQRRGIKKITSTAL

[7] = biological target: Ribosomal protein S6 kinase alpha-3 (Homo sapiens) (UniProt P51812); details: at 1 µM
[8] = biological target: Ribosomal protein S6 kinase alpha-2 (Homo sapiens) (UniProt Q15349); details: at 0.1 µM
[9] = biological target: Ribosomal protein S6 kinase alpha-2 (Homo sapiens) (UniProt Q15349); details: at 1 µM
[10] = biological target: Ribosomal protein S6 kinase alpha-6 (Homo sapiens) (UniProt Q9UK32); details: at 0.1 µM
[11] = biological target: Ribosomal protein S6 kinase alpha-6 (Homo sapiens) (UniProt Q9UK32); details: at 1 µM
[12] = biological target: T1, Serine/threonine-protein kinase Sgk1 (Homo sapiens) (UniProt O00141); details: at 0.1 µM
T1 sequence (whole entry): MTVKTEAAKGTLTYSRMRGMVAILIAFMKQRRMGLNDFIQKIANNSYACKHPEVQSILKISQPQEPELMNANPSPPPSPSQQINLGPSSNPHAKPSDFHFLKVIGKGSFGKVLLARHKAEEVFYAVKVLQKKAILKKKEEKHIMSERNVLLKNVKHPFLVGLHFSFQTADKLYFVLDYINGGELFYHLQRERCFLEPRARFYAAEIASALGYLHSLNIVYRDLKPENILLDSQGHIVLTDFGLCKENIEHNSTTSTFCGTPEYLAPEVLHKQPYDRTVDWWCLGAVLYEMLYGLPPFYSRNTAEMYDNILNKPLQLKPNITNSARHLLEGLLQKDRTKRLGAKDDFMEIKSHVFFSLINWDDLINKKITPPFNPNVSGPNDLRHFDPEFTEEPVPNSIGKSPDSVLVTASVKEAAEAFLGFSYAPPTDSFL

[13] = biological target: T1, Serine/threonine-protein kinase Sgk1 (Homo sapiens); details: at 1 µM
[14] = biological target: T2, Serine/threonine-protein kinase Sgk2 (Homo sapiens) (UniProt Q9HBY8); details: at 0.1 µM
T2 sequence (whole entry): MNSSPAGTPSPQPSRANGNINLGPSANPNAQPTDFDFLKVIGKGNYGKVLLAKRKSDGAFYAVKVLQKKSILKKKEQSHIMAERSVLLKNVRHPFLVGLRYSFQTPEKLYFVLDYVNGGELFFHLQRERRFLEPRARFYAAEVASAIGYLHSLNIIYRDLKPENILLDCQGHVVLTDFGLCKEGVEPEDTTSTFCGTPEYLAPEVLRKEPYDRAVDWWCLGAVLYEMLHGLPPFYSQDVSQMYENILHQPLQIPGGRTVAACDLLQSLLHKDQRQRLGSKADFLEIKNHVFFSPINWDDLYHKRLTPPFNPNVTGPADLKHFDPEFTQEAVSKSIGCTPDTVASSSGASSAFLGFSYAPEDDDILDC

[15] = biological target: T2, Serine/threonine-protein kinase Sgk2 (Homo sapiens); details: at 1 µM
[16] = biological target: T3, Serine/threonine-protein kinase Sgk3 (Homo sapiens) (UniProt Q96BR1); details: at 0.1 µM
T3 sequence (whole entry): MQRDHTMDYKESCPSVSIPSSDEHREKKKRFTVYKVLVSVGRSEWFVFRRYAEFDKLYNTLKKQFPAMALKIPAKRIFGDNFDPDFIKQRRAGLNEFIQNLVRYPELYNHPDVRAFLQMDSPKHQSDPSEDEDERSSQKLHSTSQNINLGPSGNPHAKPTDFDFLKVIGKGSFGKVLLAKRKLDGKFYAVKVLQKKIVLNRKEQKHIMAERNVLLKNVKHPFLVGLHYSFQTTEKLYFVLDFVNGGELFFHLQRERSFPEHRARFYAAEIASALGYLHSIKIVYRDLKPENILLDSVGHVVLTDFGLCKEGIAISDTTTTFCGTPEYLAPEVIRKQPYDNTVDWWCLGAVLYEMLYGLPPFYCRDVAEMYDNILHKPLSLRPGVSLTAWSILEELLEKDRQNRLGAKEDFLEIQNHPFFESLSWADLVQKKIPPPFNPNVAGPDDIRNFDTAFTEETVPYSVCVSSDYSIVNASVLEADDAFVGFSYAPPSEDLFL

[17] = biological target: T3, Serine/threonine-protein kinase Sgk3 (Homo sapiens); details: at 1 µM
[18] = biological target: 5'-AMP-activated protein kinase catalytic subunit alpha-1 (Homo sapiens) (UniProt Q13131); details: at 0.1 µM
Sequence of 5'-AMP-activated protein kinase catalytic subunit alpha-1 (Homo sapiens) (Q13131 whole entry, looked up): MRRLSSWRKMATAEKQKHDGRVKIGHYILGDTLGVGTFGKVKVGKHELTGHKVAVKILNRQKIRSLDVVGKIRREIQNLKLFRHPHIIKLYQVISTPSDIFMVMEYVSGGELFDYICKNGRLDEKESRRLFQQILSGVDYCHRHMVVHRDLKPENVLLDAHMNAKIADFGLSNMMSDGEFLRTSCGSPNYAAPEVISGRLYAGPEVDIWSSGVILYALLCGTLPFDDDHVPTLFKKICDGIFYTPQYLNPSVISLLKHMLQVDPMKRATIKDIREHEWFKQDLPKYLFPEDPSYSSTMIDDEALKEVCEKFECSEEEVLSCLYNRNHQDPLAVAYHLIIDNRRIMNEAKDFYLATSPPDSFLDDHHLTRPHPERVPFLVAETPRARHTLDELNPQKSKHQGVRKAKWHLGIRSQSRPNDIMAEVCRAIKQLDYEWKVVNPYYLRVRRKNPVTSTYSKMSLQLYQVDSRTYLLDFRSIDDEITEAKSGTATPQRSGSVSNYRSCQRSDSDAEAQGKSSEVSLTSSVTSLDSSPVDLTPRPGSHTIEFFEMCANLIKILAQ

[19] = biological target: 5'-AMP-activated protein kinase catalytic subunit alpha-1 (Homo sapiens) (UniProt Q13131); details: at 1 µM
[20] = biological target: 5'-AMP-activated protein kinase catalytic subunit alpha-2 (Homo sapiens) (UniProt P54646); details: at 0.1 µM;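 further: mean inhibition measured on the AMPK complex of alpha2, beta1 and gamma1 subunits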

Sequence of Rho-associated protein kinase 1 (Homo sapiens) (Q13464 2-1354 limits assumed): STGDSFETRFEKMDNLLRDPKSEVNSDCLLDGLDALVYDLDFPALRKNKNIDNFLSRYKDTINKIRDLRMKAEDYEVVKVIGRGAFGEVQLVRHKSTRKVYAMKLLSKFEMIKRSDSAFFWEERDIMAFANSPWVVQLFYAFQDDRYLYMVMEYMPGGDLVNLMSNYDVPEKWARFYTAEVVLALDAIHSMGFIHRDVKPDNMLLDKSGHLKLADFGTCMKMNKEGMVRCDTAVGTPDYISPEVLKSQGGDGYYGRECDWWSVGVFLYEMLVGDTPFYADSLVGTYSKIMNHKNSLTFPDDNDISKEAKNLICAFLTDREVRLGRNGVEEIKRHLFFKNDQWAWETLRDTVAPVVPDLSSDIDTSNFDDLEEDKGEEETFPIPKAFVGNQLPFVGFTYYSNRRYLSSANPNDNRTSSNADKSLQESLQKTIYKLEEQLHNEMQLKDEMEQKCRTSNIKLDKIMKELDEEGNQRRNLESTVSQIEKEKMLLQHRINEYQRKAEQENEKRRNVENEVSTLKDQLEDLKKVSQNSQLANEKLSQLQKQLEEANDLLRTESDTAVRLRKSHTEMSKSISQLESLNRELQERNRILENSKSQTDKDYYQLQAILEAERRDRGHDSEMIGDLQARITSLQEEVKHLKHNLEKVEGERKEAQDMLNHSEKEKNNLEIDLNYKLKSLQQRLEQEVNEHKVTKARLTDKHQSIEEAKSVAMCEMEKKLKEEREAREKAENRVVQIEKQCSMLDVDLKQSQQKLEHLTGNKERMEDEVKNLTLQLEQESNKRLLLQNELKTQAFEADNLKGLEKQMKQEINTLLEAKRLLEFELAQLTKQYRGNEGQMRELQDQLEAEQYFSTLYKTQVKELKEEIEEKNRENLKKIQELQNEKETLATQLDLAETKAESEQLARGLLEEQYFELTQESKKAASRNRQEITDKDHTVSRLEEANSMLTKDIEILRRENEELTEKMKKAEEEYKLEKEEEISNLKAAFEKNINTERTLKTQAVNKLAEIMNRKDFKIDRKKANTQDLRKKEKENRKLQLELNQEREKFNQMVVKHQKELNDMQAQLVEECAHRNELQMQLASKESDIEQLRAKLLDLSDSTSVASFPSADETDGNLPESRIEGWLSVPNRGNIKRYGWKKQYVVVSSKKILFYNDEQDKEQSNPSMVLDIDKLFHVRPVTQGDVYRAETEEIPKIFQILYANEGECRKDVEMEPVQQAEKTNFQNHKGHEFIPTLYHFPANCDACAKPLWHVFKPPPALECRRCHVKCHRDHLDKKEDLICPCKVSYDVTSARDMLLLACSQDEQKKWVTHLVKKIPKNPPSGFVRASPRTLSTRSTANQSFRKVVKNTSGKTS
Sequence of Rho-associated protein kinase 2 (Homo sapiens) (O75116 whole entry, looked up): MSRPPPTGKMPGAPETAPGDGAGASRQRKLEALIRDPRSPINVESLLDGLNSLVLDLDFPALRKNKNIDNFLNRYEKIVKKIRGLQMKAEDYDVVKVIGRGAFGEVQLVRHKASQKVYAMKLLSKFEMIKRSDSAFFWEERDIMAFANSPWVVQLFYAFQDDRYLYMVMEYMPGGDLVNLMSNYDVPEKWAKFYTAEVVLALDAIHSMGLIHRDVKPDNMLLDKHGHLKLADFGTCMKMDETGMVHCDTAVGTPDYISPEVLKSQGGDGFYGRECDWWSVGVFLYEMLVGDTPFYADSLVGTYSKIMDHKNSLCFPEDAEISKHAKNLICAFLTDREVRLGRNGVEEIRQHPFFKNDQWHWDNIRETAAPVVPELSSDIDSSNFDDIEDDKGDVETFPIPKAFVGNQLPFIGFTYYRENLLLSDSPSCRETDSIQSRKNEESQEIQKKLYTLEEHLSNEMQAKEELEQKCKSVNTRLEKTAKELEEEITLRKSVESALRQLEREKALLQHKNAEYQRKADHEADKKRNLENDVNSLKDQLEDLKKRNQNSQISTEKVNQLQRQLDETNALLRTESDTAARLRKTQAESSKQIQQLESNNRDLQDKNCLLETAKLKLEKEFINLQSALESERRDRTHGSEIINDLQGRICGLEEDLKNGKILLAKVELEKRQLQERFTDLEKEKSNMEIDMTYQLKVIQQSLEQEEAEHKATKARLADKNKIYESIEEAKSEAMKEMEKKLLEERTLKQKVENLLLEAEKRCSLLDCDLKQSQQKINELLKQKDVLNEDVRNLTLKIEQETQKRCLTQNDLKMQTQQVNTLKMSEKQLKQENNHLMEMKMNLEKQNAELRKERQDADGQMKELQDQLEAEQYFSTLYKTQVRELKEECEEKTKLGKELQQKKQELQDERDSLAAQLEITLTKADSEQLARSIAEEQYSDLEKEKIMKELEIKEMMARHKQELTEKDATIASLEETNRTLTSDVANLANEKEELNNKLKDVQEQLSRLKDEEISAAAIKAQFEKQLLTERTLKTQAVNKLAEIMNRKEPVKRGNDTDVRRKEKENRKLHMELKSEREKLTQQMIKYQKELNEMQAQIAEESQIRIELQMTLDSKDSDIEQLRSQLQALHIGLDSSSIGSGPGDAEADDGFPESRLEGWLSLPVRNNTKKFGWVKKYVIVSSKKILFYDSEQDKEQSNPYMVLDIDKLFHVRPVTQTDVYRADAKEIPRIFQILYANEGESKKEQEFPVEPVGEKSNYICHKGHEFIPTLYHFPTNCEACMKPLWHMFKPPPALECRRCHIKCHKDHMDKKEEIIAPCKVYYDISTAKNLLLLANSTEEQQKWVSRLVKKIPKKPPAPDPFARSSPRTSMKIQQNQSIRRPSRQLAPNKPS

| SMILES | inhibition [1] [%] | inhibition [2] [%] | inhibition [3] [%] | inhibition [4] [%] | inhibition [5] [%] | inhibition [6] [%] | inhibition [7] [%] | inhibition [8] [%] | inhibition [9] [%] | inhibition [10] [%] | inhibition [11] [%] | inhibition [12] [%] | inhibition [13] [%] | inhibition [14] [%] | inhibition [15] [%] | inhibition [16] [%] | inhibition [17] [%] | inhibition [18] [%] | inhibition [19] [%] | inhibition [20] [%] |
| --- | --- | --- | --- | --- | --- | --- | --- | --- | --- | --- | --- | --- | --- | --- | --- | --- | --- | --- | --- | --- |
| Nc1nccc(-c2c(-c3ccc(F)cc3)ncn2CCCN2CCOCC2)n1 | 3.31 | 4.99 | 5.24 | 2.16 | 4.6 | 1.92 | 2.6 | 3.04 | 2.27 | 2.26 | 3.56 | 1.7 | 5.95 | 0.32 | 6.95 | 3.43 | 3.38 | 3.37 | 3.19 | 3.33 |
| C[C@@H](Oc1cc(-n2cnc3ccc(OC[C@@H](O)CO)cc32)sc1C(N)=O)c1ccccc1Cl | 1.42 | -0.36 | 0.84 | 0.36 | 3.32 | 1.35 | 5.89 | -0.54 | 3.27 | -0.4 | 12.7 | 1.2 | 0.68 | 1.68 | 2.9 | -1.63 | 0.55 | 0.18 | 5.73 | 0.26 |
| CN(C)c1cc2c(Nc3ccc4c(cnn4Cc4ccccc4)c3)ncnc2cn1 | 2.38 | 2.57 | 3.89 | 0.98 | 3.04 | 1.41 | 2.13 | 1.63 | 3.42 | 0.97 | 1.71 | 1.94 | 2.27 | 0.16 | -0.04 | 1.86 | 1.33 | 2.65 | 3.27 | 1.84 |
| NS(=O)(=O)c1ccc(-c2cc3ccncc3cc2OCc2ccccc2)cc1 | 4.04 | 2.48 | 6.37 | 1.11 | 3.06 | -0.24 | 0.92 | 0.22 | 2.19 | -0.43 | 0.34 | 2.5 | 2.69 | 1.44 | -1.22 | 0.75 | 2.72 | 2.82 | 3.15 | 0.66 |
| Cc1cc(-c2ccccn2)cc(C)c1/C=C/c1cncc(-c2nn[nH]n2)c1 | 2.97 | 1.11 | 3.33 | -1.27 | 1.85 | -0.57 | 1.01 | 0.4 | 1.84 | -1.04 | 1.31 | 0.67 | 1.66 | 3.28 | -0.92 | 4.48 | 2.45 | 0.33 | 3.53 | 6.43 |
| Cc1ccc(O)cc1Nc1ccnc2ccc(S(C)(=O)=O)cc12 | 1.52 | 4.28 | 5.46 | 2.4 | 0.29 | 0.8 | 1.28 | 3.52 | 3.02 | 2.13 | 1.9 | 3.76 | 6.8 | 4.31 | 4.71 | 4.36 | 5.21 | 2.21 | 5.69 | 3.06 |
| Nc1ccc(C#Cc2cncnc2Nc2ccc(OCc3cccc(F)c3)c(Cl)c2)cc1 | 2.72 | 1.93 | 1.92 | 1.19 | 1.59 | 0.98 | 1.75 | 1.56 | 3.21 | 0.9 | 0.51 | 1.87 | 2.62 | 4.82 | 3.04 | 2.22 | 2.3 | 1.54 | 2.87 | -0.27 |
| O=C1Nc2ccc(-c3cccnc3)cc2C1=Cc1cc(Br)c(O)c(Br)c1 | 4.77 | 2.87 | 7.43 | 2.15 | 2.73 | 0.76 | -1.29 | 1.03 | 3.66 | 1.69 | 5.51 | 3.01 | 3.05 | 1.63 | 6.41 | 3.1 | 2 | 3.07 | 3.3 | 2.54 |
| CN(C)C(=O)O[C@H]1CN[C@H](C#Cc2cc3ncnc(Nc4ccc(OCc5cccc(F)c5)c(Cl)c4)c3s2)C1 | 4.25 | 2.11 | 2.54 | 1.95 | 2.1 | 0.75 | 1.6 | 0.37 | 3.74 | 0.96 | 1.62 | 0.38 | 1.38 | 0.9 | -0.85 | 0.13 | 0.86 | 2.01 | 2.18 | 1.83 |
| COc1ccc2ncnc(Nc3ccc(OCc4ccccc4)cc3)c2c1 | -0.47 | 1.37 | 1.27 | 0.33 | 0.98 | 1.83 | 1.15 | 0.9 | 0.99 | 1.03 | 0.55 | 0.21 | 4.55 | -1.08 | -0.13 | 2.62 | 2.59 | 2.15 | 1.44 | 0.53 |
| Nc1nccc(-c2c(-c3ccc(F)cc3)nn3cc(C(F)(F)F)ccc23)n1 | -0.27 | -1.57 | 0.18 | 0.48 | 0.53 | -0.83 | -1.02 | 0.95 | 0.63 | -1.83 | -1.48 | 1.36 | 0.06 | 2.28 | -4.03 | 3.01 | -3.28 | -1.23 | -0.36 | 0.94 |
| CCCN1CCCC(c2ccc(Nc3nc(Nc4cc(F)ccc4C(N)=O)c4cc[nH]c4n3)c(OC)c2)C1 (stereo not given) | 67.7 | 27.2 | 71.3 | 35.1 | 72.5 | 22.6 | 40.2 | 9.15 | 38 | 19.7 | 54.1 | 3.79 | 4.78 | 1.44 | 6.37 | 4.46 | 0.16 | 6.07 | 20.3 | 4.5 |
